What follows are sequences tested against KCNRG (assay: pooled miR-30 sensor sort-seq; sequence = guide strand). Details: shRNA.
Note: reference of the scale not given here.

| Sequence | sensor-assay potency score (higher = more potent) |
| --- | --- |
| TACTGTTCTAGTGCTGACCAAA | -1.23 |
| TTTTGGTGTTTCATTCGTGATG | -1.02 |
| TTGTCTTCAGAAGATACTGTTC | -0.478 |
| TATGATGATAGTCTCTGGTTTT | -0.744 |
| TTTTATAGAAACATACCTGACT | -0.489 |
| TTCTAGTGCTGACCAAATGAAA | -1.49 |
| TATAGCATTCAGTTTTGTCTTC | 0.0468 |
| TTTTGTCTTCAGAAGATACTGT | 0.229 |
| TTCGTGATGAGCACTTCAGGGC | 0.363 |
| TTTGTCTTCAGAAGATACTGTT | -0.101 |

What follows are sequences tested against KCNS2 in the same assay as above. Details: shRNA.

| Sequence | sensor-assay potency score (higher = more potent) |
| --- | --- |
| TAGTCCCTTAAATTGACCGAAG | -1.33 |
| TAGAATAGCGTACACGATGGAC | -0.475 |
| TAGGGCATTCTTGAAGAACTTG | -0.408 |
| TTACACCATAACCATAAGGTGC | -1.42 |
| TACTCCTTACACCATAACCATA | -1.82 |
| TGCTCCACGATTTCGAACCTAG | -0.681 |
| TCGAAGTAGAACTCCCGCTGGA | -0.212 |
| TTAAACTGAGTTCACTTGGTGA | -0.682 |
| TTTAAACTGAGTTCACTTGGTG | 0.664 |
| TTCTTTGTAGCTGTATTTCAAA | -1 |
| TAGAAATGCAGCACGTAGGGGA | 0.48 |
| TTTATGGGCATAATAGTCCCTT | -0.514 |

The sequences below were run against KCTD3 in the same assay as above. Details: shRNA.

| Sequence | sensor-assay potency score (higher = more potent) |
| --- | --- |
| TATCAATAAATATAGCACCAGT | -0.952 |
| TGTAGTACAGTCAACAGCCTGG | 0.267 |
| TTGCATTTAAAGCTACTCGTTC | -0.407 |
| TTTAAATTTACAATTACCCTAT | 0.0082 |
| TGATTCTGTAACACACAGCAAA | -1.06 |
| TTGTAGTACAGTCAACAGCCTG | -1.16 |
| TTATCTTTCATTCGCAAGGGGA | -0.381 |
| TTGAGTAGCTCTTCTTCGGTTG | -0.328 |
| TTTGAGTAGCTCTTCTTCGGTT | -0.151 |
| TAGTTATAGGAACAACATCTTG | -1.48 |
| AGGAACAACATCTTGAACCTGC | -0.641 |

The sequences below were run against KDELR1 in the same assay as above. Details: shRNA.

| Sequence | sensor-assay potency score (higher = more potent) |
| --- | --- |
| TAGACCACCTTCATACACGTGT | 0.283 |
| TTGCTCACCATGAACAGCTGCG | -0.0886 |
| TTGAGCAGTAGCAAGATGATGG | -0.401 |
| AGGAACTCCACTCTGAACGTGT | -0.99 |
| TAGAGTGAGATGTAGTTGGTGA | 0.498 |
| ATCGTAAGTAGCTTTGAACTTG | -0.446 |
| TTTGGTGATATAGAGGTAGAAG | -0.962 |

— the OligoGym collection
